Sampled rows, rich in hits. Any-hit rate of the full collection: about 0.84%.
TR-FRET SRC-2 ct – counter-screen for PPARgamma SRC-2 recruitment agonists: TR-FRET artefact | hits give high values | TR-FRET ratio at 8 µM | 0.4% of 200,000 active; in the data active = TR-FRET ratio above about 2000
PPARg SRC3 recr – agonists of human PPARgamma SRC-3 coactivator recruitment; biochemical PPARgamma/SRC-3 coactivator recruitment assay; activation, % at 8 µM; 0.26% of 200,000 active; AID 731; in the data active = activation above about 23%;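 note: 0% = DMSO and 100% = reference agonist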
Target sequence (P37231 whole entry, looked up): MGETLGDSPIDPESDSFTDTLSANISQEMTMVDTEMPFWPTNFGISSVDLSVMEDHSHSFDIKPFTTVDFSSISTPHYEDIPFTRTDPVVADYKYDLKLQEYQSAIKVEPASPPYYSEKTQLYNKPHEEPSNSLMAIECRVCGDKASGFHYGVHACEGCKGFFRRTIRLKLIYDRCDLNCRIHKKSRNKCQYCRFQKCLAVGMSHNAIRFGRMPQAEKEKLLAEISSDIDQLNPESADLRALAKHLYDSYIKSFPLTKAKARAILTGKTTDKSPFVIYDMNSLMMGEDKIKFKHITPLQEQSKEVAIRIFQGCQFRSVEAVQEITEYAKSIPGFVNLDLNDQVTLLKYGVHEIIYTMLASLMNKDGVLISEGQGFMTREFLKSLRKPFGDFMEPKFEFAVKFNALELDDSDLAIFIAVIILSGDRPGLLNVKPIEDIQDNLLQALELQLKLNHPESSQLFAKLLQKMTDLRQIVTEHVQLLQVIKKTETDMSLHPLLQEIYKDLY
SRC1 TRFRET art – flags TR-FRET format artefacts in PPARgamma SRC-1 recruitment agonist screen | TR-FRET detection artefact counter-screen, emission ratio; hits give high values | TR-FRET ratio at 8 µM | 0.34% of 99,000 active; in the data active = TR-FRET ratio above about 2300
PPARg SRC2 recr – agonists of SRC-2 recruitment by human PPARgamma; P37231; PPARgamma LBD-SRC-2 recruitment, biochemical; activation, % at 8 µM; 0.34% of 200,000 active; AID 1032;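 note: 0% = vehicle and 100% = reference agonist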
SRC3 TRFRET art – flags TR-FRET format artefacts in PPARgamma SRC-3 recruitment agonist screen. TR-FRET artefact counter-screen, PPARgamma/SRC-3 format; hits give high values. TR-FRET ratio at 8 µM. 0.39% of 99,000 active. AID 1048; in the data active = TR-FRET ratio above about 2000
PPARg SRC-1 ag – agonists of human PPARgamma SRC-1 coactivator recruitment; 0.41% of 200,000 active; AID 631; activation, % at 8 µM; PPARgamma-SRC-1 coactivator recruitment biochemical assay; in the data active = activation above about 19%;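 note: 0% = DMSO and 100% = reference agonist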
PPARg SRC2 ag – confirmation of agonists of SRC-2 recruitment by human PPARgamma; biochemical SRC-2 recruitment by PPARgamma; 52% of 790 active; activation, % at 8 µM; shares compounds with PPARg SRC3 recr; AID 1297;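 note: 0% = vehicle alone and 100% = reference agonist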
PPARg SRC1 ag – confirmation of agonists of SRC-1 recruitment by human PPARgamma. shares compounds with PPARg SRC3 recr. PPARgamma–SRC-1 coactivator recruitment biochemical assay. 43% of 790 active. activation, % at 8 µM. AID 1300; in the data active = activation above about 20%;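 note: 0% = vehicle wells and 100% = reference agonist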
PPARg SRC3 ag – confirmation of agonists of SRC-3 recruitment by human PPARgamma. 29% of 790 active. biochemical PPARgamma-SRC-3 coactivator recruitment, agonist mode. activation, % at 8 µM. shares compounds with PPARg SRC3 recr; in the data active = activation above about 24%;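 note: 0% = vehicle wells and 100% = reference agonist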
An asterisk follows results filed as active; . = no result given. Cut-off read from the data, not from the text of the source, unless noted: active = activation above about 22%; inactive = the rest.

SMILES | TR-FRET SRC-2 ct | PPARg SRC3 recr | SRC1 TRFRET art | PPARg SRC2 recr | SRC3 TRFRET art | PPARg SRC-1 ag | PPARg SRC2 ag | PPARg SRC1 ag | PPARg SRC3 ag
Cc1ccc(C(C(=O)NCc2ccco2)N(CCc2ccccc2)C(=O)Cn2nnc3ccccc32)o1 (stereo not drawn) | 1653 | 32.4* | 1885 | 15.6 | 1671 | 7.8 | 11.8 | 4.7 | 15.8
O=C1CCC(=O)N1c1ccc(-c2nc3ccccc3s2)cc1 | 1699 | 14.3 | 2057 | 24.7* | 1640 | 27.7* | 5.4 | 6.3 | 5.3
COc1cc(OC)cc(C(=O)N=c2sc3ccccc3n2C)c1 | 1838 | 2.5 | 1871 | 10.0 | 1632 | 3.3 | . | . | .
Cc1nc2c(=O)[nH]c3ccccc3c2o1 | 1616 | 2.6 | 1753 | -0.5 | 1422 | 10.8 | . | . | .
CCOC(=O)c1c(N)sc(=S)c2c1CCC2 | 2147* | 34.3* | . | 27.1* | . | 19.2* | 6.2 | 5.7 | 6.5
CCSc1nnc(-c2ccccc2SC)o1 | 2020* | 11.3 | 2385* | 19.3 | 1975 | 20.5* | 27.5* | 19.6* | 17.6
Cc1ccc(/C=C/C(=O)Nc2ccc(N(C)C)cc2)o1 | 1841 | 15.1 | 2095 | 24.8* | 1522 | 25.4* | 9.2 | 5.7 | 3.5
S=c1nc[nH]c2c1[nH]c1ccccc12 | 2670* | 48.3* | . | 37.6* | . | 29.4* | 15.3 | 5.0 | 10.8
CCCCc1ccc(/C=C(\C#N)C(N)=S)s1 | 1625 | -0.8 | 1995 | 0.0 | 1538 | 4.4 | . | . | .
Cc1ccccc1NC(=O)Cn1c(=O)sc2ccccc21 | 1484 | -1.1 | 1783 | 0.8 | 1422 | 0.7 | . | . | .
O=C(CSc1ncnc2c1oc1ccccc12)OCc1ccccc1 | 2399* | 41.8* | . | 55.2* | . | 45.8* | 40.6* | 34.3* | 28.8*
CCc1ccccc1OCC(=O)OCC(=O)N1CC(=O)Nc2ccccc21 | 1685 | 5.3 | 1732 | -1.7 | 1568 | 8.5 | . | . | .
O=C(O)c1cccnc1SCC(=O)N1CCCCCC1 | 1613 | 8.1 | . | 4.6 | . | 19.5* | 3.9 | 6.3 | 1.2
CCOC(=O)CC(=O)CSc1ncnc2c1nnn2-c1ccc(OC)cc1 | 1716 | -0.6 | 2063 | 1.4 | 1678 | 11.3 | . | . | .
CCC(=Nc1ccc(N)cc1)C1=C(O)C(C(=O)OC)C(C)(C)CC1=O (stereo not drawn) | 1785 | 38.2* | . | 23.0* | . | 22.9* | 1.5 | 4.4 | 6.3
O=C(CSc1ncnc2c1oc1ccccc12)Nc1nccs1 | 1614 | 3.0 | 1953 | 14.3 | 1569 | 0.3 | . | . | .
N#C/C(=C\c1ccc(N2CCOCC2)o1)C(=O)NCC1CCCO1 (stereo not drawn) | 2010* | 4.0 | 2143 | 13.6 | 1833 | 20.5* | 9.5 | 5.2 | 6.3
CCc1cc2cc(C(=O)Nc3ccc(F)cc3)sc2s1 | 2237* | 20.5 | . | 38.6* | . | 14.9 | 25.2* | 16.8 | 14.9
COc1ccc(/C(C)=N/N=C2/NC(=O)CC(C(=O)O)S2)cc1 (stereo not drawn) | 1565 | -0.9 | 1477 | -3.4 | 1614 | -7.7 | . | . | .
COc1cccc(-c2c(C#N)c(N)nc3c2c(=O)nc2sccn23)c1 | 1628 | 2.6 | 1813 | 6.2 | 1349 | 16.0 | . | . | .
O=C(Nc1ccc2oc(-c3ccccc3)nc2c1)c1ccccc1F | 1684 | -17.3 | . | 8.0 | . | 13.8 | . | . | .
COc1cc2c(cc1OC)C1=NC(=O)CN1C(SCc1ccccc1C)=N2 | 1965 | 20.9 | . | 26.6* | . | 14.0 | 28.0* | 18.2 | 19.0
CCN(CC)CCOc1ccccc1C(C)=O | 1514 | -0.5 | 1903 | 6.1 | 1549 | 1.3 | . | . | .
Fc1ccc(CSc2ncnc3c2oc2ccccc23)cc1 | 1720 | 10.4 | 2218 | 10.2 | 1683 | 14.7 | . | . | .
O=C1C2C3c4ccccc4C(c4ccccc43)C2C(=O)N1Cc1ccccn1 (stereo not drawn) | 1475 | 11.3 | 1842 | 5.5 | 1606 | 6.8 | . | . | .
SMILES | TR-FRET SRC-2 ct | PPARg SRC3 recr | SRC1 TRFRET art | PPARg SRC2 recr | SRC3 TRFRET art | PPARg SRC-1 ag | PPARg SRC2 ag | PPARg SRC1 ag | PPARg SRC3 ag
O=C(CCSCc1ccccc1F)NCc1cccs1 | 1317 | -0.3 | 1774 | -2.9 | 1522 | -7.4 | . | . | .
CCOC(=O)c1ccc(S(=O)(=O)NNC(=O)c2cccc(N(C)C)c2)cc1 | 1839 | 1.4 | 1668 | 9.0 | 1421 | 9.2 | . | . | .
CCc1cc(=O)oc2cc(C)cc(O)c12 | 2296* | 50.0* | . | 41.6* | . | 37.0* | 40.2* | 27.3* | 27.2*
COc1ccc(-c2oc3ncn4nc(Cc5ccccc5)nc4c3c2-c2ccc(OC)cc2)cc1 | 4122* | 3.9 | . | 69.1* | . | 83.5* | 6.2 | 3.8 | 3.7
CCOC(=O)c1c(NC(=O)Cc2cccs2)sc(C(=O)NC2CCCCC2)c1C | 1698 | 4.2 | . | 3.2 | . | 8.1 | . | . | .
CCC1=NN2C(=N)/C(=C\c3cccn3-c3cccc(Cl)c3)C(=O)N=C2S1 | 1702 | 27.6* | 1886 | 6.5 | 1603 | 11.9 | 7.4 | 9.7 | 12.7
Cc1cc(C(=O)OCC(=O)c2ccc3c(c2)OCCO3)c(C)o1 | 1561 | 9.5 | . | 2.9 | . | 10.0 | . | . | .
CN1CCc2nc3sc(C(=O)NCc4ccccc4)c(N)c3cc2C1 | 1733 | 15.9 | 2218 | 23.6* | 1839 | 13.4 | 5.8 | 5.7 | 6.6
COc1ccc(C(CC(=O)Nc2ccc(Cl)cc2F)NC(=O)C(F)(F)F)cc1 (stereo not drawn) | 1618 | 8.3 | . | 2.3 | . | 18.7* | 4.5 | 3.6 | 4.5
C=C1C(C(=O)Nc2cccc(OC)c2)C1C(=O)Nc1cccc(OC)c1 (stereo not drawn) | 1588 | 3.4 | 1811 | 2.5 | 1459 | 0.9 | . | . | .
O=C(Nc1ccccc1F)c1ccc(-n2cncn2)nc1 | 1617 | 10.0 | . | 23.4* | . | 1.2 | 6.3 | 5.2 | 2.9
CCn1c(=O)cc(SCC(=O)N2CCN(C(=O)c3ccco3)CC2)c2ccccc21 | 2772* | 62.9* | . | 55.5* | . | 54.3* | 33.6* | 20.8* | 23.6
CC(C(=O)NN=C(c1ccccc1)c1ccccc1)N1CCOCC1 (stereo not drawn) | 1769 | 2.4 | 1772 | 0.3 | 1667 | 1.3 | . | . | .
CCOc1ccccc1N1CCN(c2nc(N)c(C#N)c(CC#N)c2C#N)CC1 | 1666 | 29.4* | . | 16.4 | . | 7.9 | 2.6 | 1.4 | 1.7
Cc1ccc(C=Nc2ccc(N(C)C)cc2)o1 | 3126* | 101.9* | . | 101.6* | . | 65.2* | 1.3 | -3.2 | -0.9
N#Cc1c(N)nc(SCC(=O)NCc2ccc3c(c2)OCO3)c(C#N)c1-c1cccs1 | 1660 | 3.7 | . | 8.0 | . | 3.7 | . | . | .
Cc1ccc(CNC(=O)CSc2c3c(nc4ccc(Cl)cc24)CCCC3)o1 | 1885 | 18.8 | . | 16.4 | . | 13.3 | . | . | .
